These results are taken from PubChem BioAssay.

Assay [1] in a line: HepG2 liver cancer cell viability effects, profiling panel, resazurin fluorescence, 24 h, PK04 Diversity Set (AID 1172). Conditions: higher = more signal. (In general: Alamar Blue is a resazurin reagent that responds to reducing activity.)
Assay [2] is described as follows: basal S. cerevisiae growth modulation, no modifier, primary screen, OD600, strain BY4716, 24 h, basal condition (AID 1173). Conditions: OD600, 24 h, higher = more signal, called active from +8 up or from −8 down.
A short description of assay [3]: MM1S myeloma cell viability, profiling panel, resazurin fluorescence, basal, 24 h, PK04 Diversity Set (AID 1174).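 Note: MM1S multiple myeloma cell line.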 Conditions: higher = more signal, called active from +8 up or from −8 down.
In assay [4] the target is Dihydroorotate dehydrogenase (quinone), mitochondrial (Plasmodium falciparum (isolate 3D7)) (UniProt Q08210). The assay is described as follows: PfDHODH enzyme inhibitors, primary screen, biochemical, C-terminal His tag, absorbance 600 nm (AID 1175).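 Note: recombinant parasite enzyme with a five histidine tag at its C terminus.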 Conditions: DCIP absorbance 600 nm, higher = more signal, called active from +8 up or from −8 down.
Assay [5] is described as follows: P. aeruginosa biofilm formation inhibitors, primary screen, strain PAO1, LB-PBS medium, absorbance 600 nm (AID 1176). Particulars: P. aeruginosa PAO1 growth/biofilm, A600, 12 h; higher = more signal.
Assay [6] in a line: S. cerevisiae RM11-1a growth modifiers, primary screen, strain RM11-1a, OD600, basal, 24 h (AID 1177).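 Note: cultures grown under basal conditions with no added stressor.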 Particulars: OD600, 24 h, higher = more signal, called active from +8 up or from −8 down.
Assay [7] is described as follows: E. coli acrAB mutant growth effects, primary screen, E. coli filamentation inducers, strain DRC39, OD650, 24 h (AID 1178).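 Note: growth measured as culture turbidity by optical density at 650 nm.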 Conditions: higher = more signal, called active from +8 up or from −8 down.
A short description of assay [8]: E. coli acrAB mutant growth effects, primary screen, E. coli filamentation inducers, strain DRC39, OD650, 48 h (AID 1179).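 Note: screen aims at cell division blockers that make cells filament.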 Particulars: E. coli DRC39 delta-acrAB growth, higher = more signal, called active from +8 up or from −8 down.
Assay [9] in a line: RPMI8226 myeloma cell viability, profiling panel, resazurin fluorescence, basal, 24 h, PK04 Diversity Set (AID 1180).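 Note: RPMI8826 multiple myeloma cell line at 5000 cells per well.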 Particulars: higher = more signal.
Assay [10] concerns the target E3 ubiquitin-protein ligase XIAP (Homo sapiens) (UniProt P98170). The assay is described as follows: XIAP binders, primary screen, biophysical, small-molecule microarray, fluorescence 635 nm (AID 1181).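 Note: score merges 667 nm emission and signal to noise over triplicate slides.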 Conditions: small-molecule microarray binding, higher = more signal.
Assay [11] relates to XIP peptide (Xip251-270) binding. As to the kind of experiment: small-molecule binders of XIP peptide, primary screen, biochemical, small-molecule microarray, fluorescence 635/667 nm, 0.1 µg/mL protein (AID 1182). Particulars: fluorescent protein binding, 635 nm, higher = more signal, called active from +8 up or from −8 down.
For assay [12], the system named is XIP peptide (Xip251-270). The assay is described as follows: small-molecule binders of XIP peptide, primary screen, biochemical, small-molecule microarray, fluorescence 635/667 nm, 0.5 µg/mL protein (AID 1183). Particulars: small-molecule microarray binding, fluorescence 635 nm; higher = more signal.
Assay [13] is described as follows: Plasmodium falciparum growth inhibition, primary screen, strain 3D7, DAPI fluorescence, 100 nL (AID 1184).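 Note: parasites grown inside human red blood cells in medium with human serum.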 Conditions: P. falciparum 3D7 growth, 3 d, higher = more signal.
Assay [14] deals with Homeobox protein Hox-A13 (Mus musculus) (UniProt Q62424). As to the kind of experiment: inhibitors of HoxA13-DNA binding, primary screen, biochemical, fluorescence polarization, labeled oligonucleotide (AID 1185). Conditions: 15 min, higher = more signal, called active from +8 up or from −8 down. A general note: Polarisation of emitted light reports the rotation of a fluorescent probe.

Assay [15] can be described thus: inhibitors of hydroxyurea-induced Chk1 phosphorylation, primary screen, imaging, HeLa, phospho-Chk1 antibody, percent positive cells (AID 1186). Particulars: hydroxyurea-induced phospho-Chk1 immunofluorescence imaging, higher = more signal.
Assay [16] in a line: inhibitors of hydroxyurea-induced Chk1 phosphorylation, primary screen, imaging, HeLa, phospho-Chk1 nuclear intensity (AID 1187). Conditions: hydroxyurea-induced phospho-Chk1 immunofluorescence imaging, higher = more signal.

Molecules are shown by their SMILES. Calls of active or inactive are those of the source. Unless noted, the rule behind the calls is not given here.

E3 ubiquitin-protein ligase XIAP (Homo sapiens), sequence (P98170 whole entry, looked up): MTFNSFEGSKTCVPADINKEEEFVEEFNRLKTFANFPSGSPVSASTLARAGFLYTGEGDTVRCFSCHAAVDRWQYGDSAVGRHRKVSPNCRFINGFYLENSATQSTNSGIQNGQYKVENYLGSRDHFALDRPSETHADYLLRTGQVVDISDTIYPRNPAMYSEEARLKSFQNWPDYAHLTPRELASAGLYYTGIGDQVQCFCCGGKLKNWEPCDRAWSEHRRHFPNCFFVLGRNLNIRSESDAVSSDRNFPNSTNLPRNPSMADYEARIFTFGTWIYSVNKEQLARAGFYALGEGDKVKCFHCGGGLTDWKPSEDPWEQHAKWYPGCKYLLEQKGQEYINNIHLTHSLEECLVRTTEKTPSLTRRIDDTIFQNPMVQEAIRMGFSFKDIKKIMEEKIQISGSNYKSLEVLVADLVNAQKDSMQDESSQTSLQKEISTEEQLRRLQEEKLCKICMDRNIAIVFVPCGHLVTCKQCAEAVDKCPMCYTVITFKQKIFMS
Homeobox protein Hox-A13 (Mus musculus), sequence (Q62424 whole entry, looked up): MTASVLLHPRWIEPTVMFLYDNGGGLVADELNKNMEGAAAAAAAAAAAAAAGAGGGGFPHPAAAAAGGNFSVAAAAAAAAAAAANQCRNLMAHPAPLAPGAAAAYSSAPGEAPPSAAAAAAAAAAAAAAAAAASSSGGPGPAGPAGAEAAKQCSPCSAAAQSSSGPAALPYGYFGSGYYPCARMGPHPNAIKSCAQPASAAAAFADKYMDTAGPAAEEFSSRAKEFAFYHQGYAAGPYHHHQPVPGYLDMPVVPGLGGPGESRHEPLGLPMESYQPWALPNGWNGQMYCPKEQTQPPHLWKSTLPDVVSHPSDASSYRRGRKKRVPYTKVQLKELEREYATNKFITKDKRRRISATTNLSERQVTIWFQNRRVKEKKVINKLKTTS
Dihydroorotate dehydrogenase (quinone), mitochondrial (Plasmodium falciparum (isolate 3D7)), sequence (Q08210 whole entry, looked up): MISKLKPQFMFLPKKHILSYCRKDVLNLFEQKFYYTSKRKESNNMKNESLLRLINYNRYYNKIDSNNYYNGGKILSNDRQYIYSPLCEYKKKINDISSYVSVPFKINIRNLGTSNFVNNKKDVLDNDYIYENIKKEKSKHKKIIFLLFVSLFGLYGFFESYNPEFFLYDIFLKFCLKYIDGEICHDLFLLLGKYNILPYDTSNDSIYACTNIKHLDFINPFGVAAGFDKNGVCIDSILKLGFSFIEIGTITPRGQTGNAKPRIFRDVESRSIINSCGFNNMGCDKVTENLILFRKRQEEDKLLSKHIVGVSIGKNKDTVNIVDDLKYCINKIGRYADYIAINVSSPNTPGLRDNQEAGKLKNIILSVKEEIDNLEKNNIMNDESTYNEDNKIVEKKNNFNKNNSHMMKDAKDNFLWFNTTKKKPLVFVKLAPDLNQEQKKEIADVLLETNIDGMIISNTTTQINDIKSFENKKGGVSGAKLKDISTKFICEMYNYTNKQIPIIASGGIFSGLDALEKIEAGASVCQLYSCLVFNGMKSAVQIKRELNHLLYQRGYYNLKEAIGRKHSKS

Take `CCCCC(O)C1C=CC2C(=O)N(C)C(=O)C2N1Nc1ccccc1` (configuration not stated): the z-score in assay [1] was -1.63; in assay [2] it was 0.216 (inactive); in assay [3], -1.39 (inactive); in assay [5] it was 1.22 (inactive); in assay [6], 1.53 (inactive); in [7], -0.867 (inactive). Moreover, the z-score in assay [8] is -0.618 (inactive); in assay [9], -1.5; in assay [13] it was -0.286; in [14], -4.23 (inactive); in assay [15], 0.342 (inactive); in assay [16], -0.0493 (inactive). The composite z-score was 0.957 (inactive) in assay [4], 0.0742 in [10], -0.141 (inactive) in [11] and 0.0092 in assay [12].
With `COc1ccccc1CN1C(=O)c2ccccc2[C@](Cc2ccccc2I)(C(=O)NCCCN(C)C)[C@@H]1c1ccc(CO)cc1`, the z-score in assay [1] was -6.49; in assay [2], -10.3 (active); in assay [3], -9.07 (active); in assay [5], 1.57 (inactive); in [6], -0.133 (inactive); in assay [7], -1.17 (inactive). Besides, the z-score was -2.71 (inactive) in [8]; -6.58 in assay [9]; -2.36 in assay [13]; 1.61 (inactive) in assay [14]; -0.215 (inactive) in assay [15]; -0.184 (inactive) in assay [16]. Moreover, the composite z-score in assay [4] was -0.572 (inactive); in [10], -0.175; in assay [11], 0.287 (inactive); in [12] it was 0.808.
Regarding `CC(C)c1ccc(NN2C(C(O)C(C)C)C=CC3C(=O)N(c4ccccc4)C(=O)C32)cc1` (configuration not stated), the z-score was -1.65 in assay [1]; -0.619 (inactive) in [2]; -0.331 (inactive) in assay [3]; 0.711 (inactive) in [5]; 1.57 (inactive) in assay [6]; 0.0582 (inactive) in assay [7]. Also, the z-score was -0.303 (inactive) in [8]; 0.0438 in [9]; -0.63 in assay [13]; -1.26 (inactive) in assay [14]; -0.172 (inactive) in assay [15]; -0.0386 (inactive) in [16]. In addition, the composite z-score in assay [4] is 0.974 (inactive); in assay [10], 0.132; in assay [11], 1.49 (inactive); in [12], 0.778.
As for `COc1cc(OC)c(C(O)C2C=CC3C(=O)N(c4ccccc4)C(=O)C3N2Nc2ccccc2F)cc1Br` (configuration not stated), the z-score in assay [1] was -0.384; in [2], -1.22 (inactive); in [3], -0.898 (inactive); in [5], 1.32 (inactive); in [6] it was 0.298 (inactive); in [7], -0.529 (inactive). In addition, the z-score in assay [8] is -0.595 (inactive); in assay [9], -2.08; in assay [13] it was 1.74; in assay [14], -1.47 (inactive); in [15], 0.195 (inactive); in assay [16], -0.0782 (inactive). Moreover, the composite z-score was -0.92 (inactive) in [4], 0.0245 in [10], 0.166 (inactive) in assay [11] and 0.758 in [12].
For the compound `COC(=O)C1=CC(CCCO)=CC(c2ccc(CN3CCCC3)cc2)N(Cc2sc3ccccc3c2Cl)C=C1C(=O)OC` (configuration not stated), the z-score is 0.666 in [1]; -2.54 (inactive) in assay [2]; 0.691 (inactive) in assay [3]; 0.186 (inactive) in [5]; -1.62 (inactive) in assay [6]; 0.735 (inactive) in [7]. Also, the z-score in [8] was 1.29 (inactive); in assay [9], 0.85; in assay [13], -1.95; in assay [14], -1.23 (inactive); in assay [15], -0.438 (inactive); in assay [16] it was -0.402 (inactive). Besides, the composite z-score in [4] is -1.63 (inactive); in assay [10], -0.0084; in assay [11], 4.74 (inactive); in assay [12], 0.916.
Consider `Cc1ccc(S[C@]2(C(=O)NCCN3CCOCC3)CC(=O)N(C3CCCCC3)[C@@H]2c2ccc(CO)cc2I)cc1`, for which the z-score in [1] is 1.5; in assay [2], -0.0113 (inactive); in assay [3] it was 0.482 (inactive); in assay [5] it was -0.447 (inactive); in [6], 1.27 (inactive); in [7], 0.464 (inactive). Besides, the z-score in [8] is 0.677 (inactive); in assay [9], -1.29; in assay [13], -1.92; in assay [14] it was -5.68 (inactive); in [15], 0.134 (inactive); in assay [16], 0.114 (inactive). The composite z-score was 0.88 (inactive) in assay [4], -0.302 in assay [10], 0.825 (inactive) in assay [11] and 0.657 in assay [12].
Regarding `Cc1ccc(F)cc1S(=O)(=O)N[C@@H]1CCN(Cc2ccc3[nH]ccc3c2)C1`, the z-score in assay [1] was -1.14; in assay [2] it was -2.59 (inactive); in assay [3], -0.946 (inactive); in [5] it was -0.189 (inactive); in assay [6] it was -0.773 (inactive); in assay [7], -1.37 (inactive). Besides, the z-score was -4.18 (inactive) in [8]; -0.73 in assay [9]; -1.3 in [13]; -4.14 (inactive) in assay [14]; 0.29 (inactive) in assay [15]; -0.075 (inactive) in assay [16]. The composite z-score in assay [4] is -0.203 (inactive); in assay [10], -0.144; in assay [11], -0.0141 (inactive); in assay [12] it was 0.261.
